# Assay results: the supplement of paper PMC10037445
# Whole data set: some 2,900 compounds, median “NF-kB SEAP reporter activity, fold change vs agonist alone” near 0.99, cut for the highest 2% near 2.6. The sample holds the highest values, similar compounds and a random draw of the others, so the mix is not that of the screen.
# Assays:
# [1] = test system: RAW-Dual; experiment: NF-kB SEAP reporter activity, fold change vs agonist alone; higher = enhanced NF-kB activity
# Method in brief: (§1)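 After 50 nL of library stock was delivered by pin tool to RAW-Dual macrophages (50,000 cells/well, DMEM, 384-well plates), a PRR agonist was added 1 h later and the plates were kept at 37 °C, 5% CO2. Twenty hours later, IRF was read from supernatant by QuantiLuc luminescence and NF-κB by QuantiBlue absorbance at 620 nm. Reporter activity is stated as fold change over agonist-alone wells. Wells with IncuCyte confluency under 70% of agonist controls in both mask sets were counted as cytotoxic.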
# [2] = test system: RAW-Dual; experiment: NF-kB SEAP reporter activity, fold change vs agonist alone; cytotoxicity flag (confluency mask): cytotoxic (confluency <70% of control); higher = enhanced NF-kB activity
# Method in brief: as §1
# [3] = test system: RAW-Dual; experiment: NF-kB SEAP reporter activity, fold change vs agonist alone; cytotoxicity flag (confluency mask): not cytotoxic; higher = enhanced NF-kB activity
# Method in brief: as §1
# [4] = library stock concentration (final ~1000-fold dilution): 10 mM, cytotoxicity flag (confluency mask): cytotoxic (confluency <70% of control), agonist: Imiquimod (TLR7) […]
# [5] = library stock concentration (final ~1000-fold dilution): 10 mM, cytotoxicity flag (confluency mask): cytotoxic (confluency <70% of control), agonist: MPLA (TLR4) […]
# [6] = agonist: ODN 1826 (TLR9) 0.5 ug/mL
# [7] = agonist: Pam2CSK4 (TLR2/6) 0.1 ug/mL
# [8] = agonist: Pam3CSK4 (TLR2/1) 0.1 ug/mL
# [9] = library stock concentration (final ~1000-fold dilution): 10 mM, cytotoxicity flag (confluency mask): not cytotoxic, agonist: Imiquimod (TLR7) […]
# [10] = library stock concentration (final ~1000-fold dilution): 10 mM, cytotoxicity flag (confluency mask): not cytotoxic, agonist: MPLA (TLR4) […]
compound,measurement,setting,value
CCC(N)CNc1ccnc(-c2cc(-c3cnn(C)c3)ccc2O)n1.Cl.Cl (centres undefined),NF-kB SEAP reporter activity,[1]; [4],0.144
same,NF-kB SEAP reporter activity,[1]; [5],0.254
CCC(N)CNc1ccnc(-c2cc(-c3cnn(C)c3)ccc2O)n1.Cl.Cl (centres undefined) (library stock concentration (final ~1000-fold dilution): 10 mM),NF-kB SEAP reporter activity,[2]; agonist: LPS (TLR4) 0.1 ug/mL,0.267
same,NF-kB SEAP reporter activity,[2]; [6],0.195
same,NF-kB SEAP reporter activity,[2]; [7],0.0684
same,NF-kB SEAP reporter activity,[2]; [8],0.127
N=C(N)NCCCCC1NC(=O)CCSSCC(C(N)=O)NC(=O)C2CCCN2C(=O)C(Cc2c[nH]c3ccccc23)NC(=O)C(CC(=O)O)NC(=O)CNC1=O (centres undefined),NF-kB SEAP reporter activity,"[1]; library stock concentration (final ~1000-fold dilution): 10 mM water, cytotoxicity flag (confluency mask): not cytotoxic, agonist: Imiquimod (TLR7) […]",0.957
same,NF-kB SEAP reporter activity,"[1]; library stock concentration (final ~1000-fold dilution): 10 mM water, cytotoxicity flag (confluency mask): not cytotoxic, agonist: MPLA (TLR4) […]",1.11
N=C(N)NCCCCC1NC(=O)CCSSCC(C(N)=O)NC(=O)C2CCCN2C(=O)C(Cc2c[nH]c3ccccc23)NC(=O)C(CC(=O)O)NC(=O)CNC1=O (centres undefined) (library stock concentration (final ~1000-fold dilution): 10 mM water),NF-kB SEAP reporter activity,[3]; agonist: LPS (TLR4) 0.1 ug/mL,1.2
same,NF-kB SEAP reporter activity,[3]; [6],1.15
same,NF-kB SEAP reporter activity,[3]; [7],1.24
same,NF-kB SEAP reporter activity,[3]; [8],1.06
O=c1cc(N2CCOCC2)oc2c(-c3ccc4c(c3)OCCO4)csc12,NF-kB SEAP reporter activity,[1]; [9],1.57
same,NF-kB SEAP reporter activity,[1]; [10],2.36
CC(Nc1cc(F)cc(F)c1)c1cc(C(=O)N(C)C)cc2c(=O)cc(N3CCOCC3)oc12 (centres undefined) (library stock concentration (final ~1000-fold dilution): 10 mM),NF-kB SEAP reporter activity,[3]; agonist: LPS (TLR4) 0.1 ug/mL,1.67
same,NF-kB SEAP reporter activity,[3]; [6],1.01
same,NF-kB SEAP reporter activity,[3]; [7],1.02
same,NF-kB SEAP reporter activity,[3]; [8],1.13
CC(Nc1cc(F)cc(F)c1)c1cc(C(=O)N(C)C)cc2c(=O)cc(N3CCOCC3)oc12 (centres undefined),NF-kB SEAP reporter activity,[1]; [9],0.569
same,NF-kB SEAP reporter activity,[1]; [10],1.21
O=c1cc(N2CCOCC2)oc2c(-c3ccc4c(c3)OCCO4)csc12 (library stock concentration (final ~1000-fold dilution): 10 mM),NF-kB SEAP reporter activity,[3]; agonist: LPS (TLR4) 0.1 ug/mL,6.86
same,NF-kB SEAP reporter activity,[3]; [6],2.26
same,NF-kB SEAP reporter activity,[3]; [7],0.957
same,NF-kB SEAP reporter activity,[3]; [8],2.84
CNC(C)C(=O)NC(C(=O)N1CCCC1C(=O)Nc1snnc1-c1ccccc1)C1CCCCC1 (centres undefined) (library stock concentration (final ~1000-fold dilution): 10 mM),NF-kB SEAP reporter activity,[3]; agonist: LPS (TLR4) 0.1 ug/mL,0.612
same,NF-kB SEAP reporter activity,[3]; [6],0.875
same,NF-kB SEAP reporter activity,[3]; [7],0.972
same,NF-kB SEAP reporter activity,[3]; [8],0.8
CNC(C)C(=O)NC(C(=O)N1CCCC1C(=O)Nc1snnc1-c1ccccc1)C1CCCCC1 (centres undefined),NF-kB SEAP reporter activity,[1]; [9],0.887
same,NF-kB SEAP reporter activity,[1]; [10],0.824
O=C(Nc1ccccc1C(=O)O)c1cc(S(=O)(=O)c2ccccc2)ccc1Cl,NF-kB SEAP reporter activity,[1]; [9],0.883
same,NF-kB SEAP reporter activity,[1]; [10],1.01
O=C(Oc1coc(CSc2ncccn2)cc1=O)c1ccc([N+](=O)[O-])cc1,NF-kB SEAP reporter activity,[1]; [9],0.717
same,NF-kB SEAP reporter activity,[1]; [10],1.01
O=C(Oc1cc(S(=O)(=O)c2ccccc2)ccc1[N+](=O)[O-])c1ccc(Cl)cc1 (library stock concentration (final ~1000-fold dilution): 10 mM),NF-kB SEAP reporter activity,[3]; agonist: LPS (TLR4) 0.1 ug/mL,5.2
same,NF-kB SEAP reporter activity,[3]; [6],2.09
same,NF-kB SEAP reporter activity,[3]; [7],1.03
same,NF-kB SEAP reporter activity,[3]; [8],1.81
O=C(Nc1ccccc1C(=O)O)c1cc(S(=O)(=O)c2ccccc2)ccc1Cl (library stock concentration (final ~1000-fold dilution): 10 mM),NF-kB SEAP reporter activity,[3]; agonist: LPS (TLR4) 0.1 ug/mL,1.19
same,NF-kB SEAP reporter activity,[3]; [6],0.999
same,NF-kB SEAP reporter activity,[3]; [7],1.09
same,NF-kB SEAP reporter activity,[3]; [8],1.13
O=C(Oc1cc(S(=O)(=O)c2ccccc2)ccc1[N+](=O)[O-])c1ccc(Cl)cc1,NF-kB SEAP reporter activity,[1]; [9],1.32
same,NF-kB SEAP reporter activity,[1]; [10],2.59
O=C(Oc1coc(CSc2ncccn2)cc1=O)c1ccc([N+](=O)[O-])cc1 (library stock concentration (final ~1000-fold dilution): 10 mM),NF-kB SEAP reporter activity,[3]; agonist: LPS (TLR4) 0.1 ug/mL,1.26
same,NF-kB SEAP reporter activity,[3]; [6],0.944
same,NF-kB SEAP reporter activity,[3]; [7],1.19
same,NF-kB SEAP reporter activity,[3]; [8],0.981
COCCOc1cc(F)c2c(Nc3ccc(NC(=O)Cn4cc(C(C)C)nn4)cc3)ncnc2c1,NF-kB SEAP reporter activity,[1]; [9],1.14
same,NF-kB SEAP reporter activity,[1]; [10],1.01
COCCOc1cc(F)c2c(Nc3ccc(NC(=O)Cn4cc(C(C)C)nn4)cc3)ncnc2c1 (library stock concentration (final ~1000-fold dilution): 10 mM),NF-kB SEAP reporter activity,[3]; agonist: LPS (TLR4) 0.1 ug/mL,1.36
same,NF-kB SEAP reporter activity,[3]; [6],0.989
same,NF-kB SEAP reporter activity,[3]; [7],1.16
same,NF-kB SEAP reporter activity,[3]; [8],1.24
CC(C)c1cnn2c(NCc3ccccc3)cc(NCCCCCCN)nc12.Cl (library stock concentration (final ~1000-fold dilution): 10 mM),NF-kB SEAP reporter activity,[2]; agonist: LPS (TLR4) 0.1 ug/mL,0.271
same,NF-kB SEAP reporter activity,[2]; [6],0.234
same,NF-kB SEAP reporter activity,[2]; [7],1.08
same,NF-kB SEAP reporter activity,[2]; [8],1.5
CC(C)c1cnn2c(NCc3ccccc3)cc(NCCCCCCN)nc12.Cl,NF-kB SEAP reporter activity,[1]; [4],2.18
same,NF-kB SEAP reporter activity,[1]; [5],0.882
COc1cc2c(cc1NS(=O)(=O)c1ccc(Br)cc1C)n(C)c(=O)n2C,NF-kB SEAP reporter activity,[1]; [9],0.973
same,NF-kB SEAP reporter activity,[1]; [10],1.39
COc1ccccc1N1CCN(CCCNc2cc(=O)n(C)c(=O)n2C)CC1.Cl (library stock concentration (final ~1000-fold dilution): 10 mM),NF-kB SEAP reporter activity,[3]; agonist: LPS (TLR4) 0.1 ug/mL,1.02
same,NF-kB SEAP reporter activity,[3]; [6],0.978
same,NF-kB SEAP reporter activity,[3]; [7],1.06
same,NF-kB SEAP reporter activity,[3]; [8],1.17
COc1cc2c(cc1NS(=O)(=O)c1ccc(Br)cc1C)n(C)c(=O)n2C (library stock concentration (final ~1000-fold dilution): 10 mM),NF-kB SEAP reporter activity,[3]; agonist: LPS (TLR4) 0.1 ug/mL,1.73
same,NF-kB SEAP reporter activity,[3]; [6],1.23
same,NF-kB SEAP reporter activity,[3]; [7],0.828
same,NF-kB SEAP reporter activity,[3]; [8],1.08
COc1ccccc1S(=O)(=O)Nc1ccc2c(c1)CN(C)C(=O)N2 (library stock concentration (final ~1000-fold dilution): 10 mM),NF-kB SEAP reporter activity,[3]; agonist: LPS (TLR4) 0.1 ug/mL,3.81
same,NF-kB SEAP reporter activity,[3]; [6],2.25
same,NF-kB SEAP reporter activity,[3]; [7],0.457
same,NF-kB SEAP reporter activity,[3]; [8],1.4
